# The supplement of paper PMC7411054
# Where a name gives a salt, the structure may show the parent alone.
# What was measured:
# Details in all cases: treatment time: 24 h
# A549-ACTB-RAB5A [1] = assay: phenotypically active (imaging signature differs from DMSO and reproducible) at any of 0.3-9 uM (binary (1 = active, 0 = inactive)); higher = active
# Outline: (§1)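 Two criteria together defined phenotypic activity: deviation and reproducibility. Deviation meant ≥3 of 4 wells beyond the 95th percentile of Euclidean distances in solvent control wells, and reproducibility meant a median replicate Pearson correlation above the 95th percentile of non-replicates. Wells had been treated for 24 h at 0.3, 1, 3 or 9 µM in fifteen gene-edited A549, HepG2 and WPMY1 reporter lines before live imaging.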
# A549-CANX-COX4 = assay: as above
# Outline: as §1
# A549-GM130-SQSTM1 [2] = assay: as above
# Outline: as §1
# A549-TP53BP1-CLTA [3] = assay: as above
# Outline: as §1
# A549-TUBA1B-RELA = assay: as above
# Outline: as §1
# HepG2-ACTB-RAB5A [4] = assay: as above
# Outline: as §1
# HepG2-CANX-COX4 = assay: as above
# Outline: as §1
# HepG2-GM130-SQSTM1 = assay: as above
# Outline: as §1
# HepG2-TP53BP1-CLTA = assay: as above
# Outline: as §1
# HepG2-TUBA1B-RELA = assay: as above
# Outline: as §1
# WPMY1-ACTB-RAB5A = assay: as above
# Outline: as §1
# WPMY1-CANX-COX4 = assay: as above
# Outline: as §1
# WPMY1-GM130-SQSTM1 [5] = assay: as above
# Outline: as §1
# WPMY1-TP53BP1-CLTA = assay: as above
# Outline: as §1
# WPMY1-TUBA1B-RELA = assay: as above
# Outline: as §1
# A549-ACTB-RAB5A [6] = assay: lowest phenotypically active concentration; higher = less potent
# Outline: as §1
# A549-GM130-SQSTM1 [7] = assay: as above
# Outline: as §1
# A549-TP53BP1-CLTA [8] = assay: as above
# Outline: as §1
# HepG2-ACTB-RAB5A [9] = assay: as above
# Outline: as §1
# WPMY1-GM130-SQSTM1 [10] = assay: as above
# Outline: as §1
SMILES,phenotypically active (A549-ACTB-RAB5A [1]),phenotypically active (A549-CANX-COX4),phenotypically active (A549-GM130-SQSTM1 [2]),phenotypically active (A549-TP53BP1-CLTA [3]),phenotypically active (A549-TUBA1B-RELA),phenotypically active (HepG2-ACTB-RAB5A [4]),phenotypically active (HepG2-CANX-COX4),phenotypically active (HepG2-GM130-SQSTM1),phenotypically active (HepG2-TP53BP1-CLTA),phenotypically active (HepG2-TUBA1B-RELA),phenotypically active (WPMY1-ACTB-RAB5A),phenotypically active (WPMY1-CANX-COX4),phenotypically active (WPMY1-GM130-SQSTM1 [5]),phenotypically active (WPMY1-TP53BP1-CLTA),phenotypically active (WPMY1-TUBA1B-RELA),lowest phenotypically active concentration (A549-ACTB-RAB5A [6]) [µM],lowest phenotypically active concentration (A549-GM130-SQSTM1 [7]) [µM],lowest phenotypically active concentration (A549-TP53BP1-CLTA [8]) [µM],lowest phenotypically active concentration (HepG2-ACTB-RAB5A [9]) [µM],lowest phenotypically active concentration (WPMY1-GM130-SQSTM1 [10]) [µM]
COc1cc2c3cc1Oc1cc(ccc1O)C[C@@H]1c4c(cc(OC)c(O)c4Oc4cccc(c4)C[C@@H]3N(C)CC2)CC[N+]1(C)C [Tubocurarine chloride pentahydrate (+)],0 (inactive),0 (inactive),0 (inactive),0 (inactive),0 (inactive),0 (inactive),0 (inactive),0 (inactive),0 (inactive),0 (inactive),0 (inactive),0 (inactive),0 (inactive),0 (inactive),0 (inactive),,,,,
C[C@]12COC(=O)C[C@@H]1CC[C@@H]1[C@@H]2CC[C@@]2(C)[C@H]1CC[C@]2(C)O [oxandrolone],0 (inactive),0 (inactive),0 (inactive),0 (inactive),0 (inactive),0 (inactive),0 (inactive),0 (inactive),0 (inactive),0 (inactive),0 (inactive),0 (inactive),0 (inactive),0 (inactive),0 (inactive),,,,,
CNCC(O)c1ccc(O)c(OC)c1 (stereo not drawn) [Metanephrine hydrochloride DL],0 (inactive),0 (inactive),0 (inactive),0 (inactive),0 (inactive),0 (inactive),0 (inactive),0 (inactive),0 (inactive),0 (inactive),0 (inactive),0 (inactive),0 (inactive),0 (inactive),0 (inactive),,,,,
C[C@H]1O[C@@H](O[C@H]2[C@@H](O)C[C@H](O[C@H]3[C@@H](O)C[C@H](O[C@H]4CC[C@@]5(C)[C@H](CC[C@@H]6[C@@H]5CC[C@]5(C)[C@@H](C7=CC(=O)OC7)[C@@H](O)C[C@]65O)C4)O[C@@H]3C)O[C@@H]2C)C[C@H](O)[C@@H]1O [Gitoxin],1 (active),1 (active),1 (active),1 (active),1 (active),1 (active),1 (active),1 (active),1 (active),1 (active),1 (active),1 (active),1 (active),1 (active),1 (active),≤ 0.3,≤ 0.3,≤ 0.3,≤ 0.3,1
C[C@]12CC[C@H]3[C@@H](CC[C@]4(O)C[C@@H](O)CC[C@]34C=O)[C@@]1(O)CC[C@@H]2C1=CC(=O)OC1 [Strophanthidin],1 (active),1 (active),1 (active),1 (active),1 (active),1 (active),1 (active),1 (active),1 (active),1 (active),1 (active),1 (active),1 (active),1 (active),1 (active),≤ 0.3,≤ 0.3,≤ 0.3,≤ 0.3,≤ 0.3
O=P1(NCCCl)OCCCN1CCCl (stereo not given) [ifosfamide],0 (inactive),0 (inactive),0 (inactive),0 (inactive),0 (inactive),0 (inactive),0 (inactive),0 (inactive),0 (inactive),0 (inactive),0 (inactive),0 (inactive),0 (inactive),0 (inactive),0 (inactive),,,,,
CN1C[C@H](C(=O)N[C@]2(C)O[C@@]3(O)[C@@H]4CCCN4C(=O)[C@H](Cc4ccccc4)N3C2=O)C=C2c3cccc4[nH]cc(c34)C[C@H]21 [ergotamine],1 (active),1 (active),1 (active),1 (active),1 (active),1 (active),1 (active),1 (active),1 (active),1 (active),1 (active),1 (active),1 (active),1 (active),1 (active),9,3,3,9,3
COC1=CC(C)=C[C@@H](C)[C@@H](O)[C@@H](C)CC(C)=CC=C[C@H](OC)[C@@H]([C@@H](C)[C@@H](O)[C@H](C)[C@@]2(O)C[C@@H](O)[C@H](C)[C@@H](C(C)C)O2)OC1=O [Bafilomycin A1],1 (active),1 (active),1 (active),1 (active),1 (active),1 (active),1 (active),1 (active),1 (active),1 (active),1 (active),1 (active),1 (active),1 (active),1 (active),≤ 0.3,≤ 0.3,3,3,1
